# In ChEMBL document CHEMBL3433997, “St. Jude Leishmania screening dataset” (2016):
# Tests used:
# Assay type in all cases: functional
# [1] = target: Solute carrier family 2, facilitated glucose transporter member 1 (Homo sapiens) (UniProt P11166); test: ST_JUDE_LEISH: Cytotoxicity at 2uM final concentration against transgenic Leishmania Mexicana promastigotes LmGLUT1 that are glucose transport deficient and complemented with the human glucose transporter GLUT1. Activity is measured by DNA content using SYBR green in vitro
# [2] = target: Hexose transporter 1 (Plasmodium falciparum) (UniProt O97467); test: ST_JUDE_LEISH: Cytotoxicity at 2uM final concentration against transgenic Leishmania Mexicana promastigotes LmPfHT that are glucose transport deficient and complemented with the Plasmodium falciparum hexose transporter. Activity is measured by DNA content using SYBR green in vitro
# [3] = target: Glucose transporter (Leishmania mexicana) (UniProt O61059); test: ST_JUDE_LEISH: Cytotoxicity at 2uM final concentration against transgenic Leishmania Mexicana promastigotes LmGT2 that are glucose transport deficient and complemented with the L. Mexicana glucose transporter 2. Activity is measured by DNA content using SYBR green in vitro
# Chain of Solute carrier family 2, facilitated glucose transporter member 1 (Homo sapiens) (P11166 whole entry): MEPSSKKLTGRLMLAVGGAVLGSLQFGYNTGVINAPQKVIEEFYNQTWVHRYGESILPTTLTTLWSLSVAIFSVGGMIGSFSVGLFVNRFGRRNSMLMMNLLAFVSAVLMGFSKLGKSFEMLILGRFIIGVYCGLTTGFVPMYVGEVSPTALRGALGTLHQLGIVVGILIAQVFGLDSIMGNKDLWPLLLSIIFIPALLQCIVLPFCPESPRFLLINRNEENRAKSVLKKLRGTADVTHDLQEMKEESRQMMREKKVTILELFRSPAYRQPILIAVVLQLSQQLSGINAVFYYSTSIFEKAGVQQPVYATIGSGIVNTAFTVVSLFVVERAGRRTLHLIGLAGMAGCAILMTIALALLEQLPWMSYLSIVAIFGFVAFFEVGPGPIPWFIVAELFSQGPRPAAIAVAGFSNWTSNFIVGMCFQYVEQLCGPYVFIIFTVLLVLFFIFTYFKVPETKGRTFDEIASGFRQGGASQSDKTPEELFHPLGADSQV
Compound,inhibition [1],inhibition [2],inhibition [3]
O=C(NC12CC3CC(CC(C3)C1)C2)C(=O)c1c[nH]c2ccccc12,3.4%,3.09%,1.4%
Oc1ccc2[nH]cc(C3CCN(CCCNCc4ccc(-c5ccccc5)cc4)CC3)c2c1,5.26%,8.52%,2.61%
Cc1ccc(-n2cc(CNCCc3nc(C)c[nH]3)c(-c3ccc(F)cc3)n2)cc1,4.34%,3.49%,2.6%
COc1ccc(-c2nc(NC(=O)COc3ccc(C(C)=O)cc3)sc2C)cc1,2.62%,2.48%,2.69%
CC(=O)c1cccc(Nc2nc3ccc(OCc4cc(Cl)cc(Cl)c4)c(C#N)c3[nH]2)c1,3.61%,2.38%,2.87%
CC(=O)Nc1cccc(C(=O)Nc2cccc(-c3ccc(-c4nc5cc(C(F)(F)F)ccc5[nH]4)s3)c2)c1,0.34%,0.52%,0.89%
CCCOc1ccc(CCCON2C(N)=NC(N)=NC2(C)C)cc1,7.95%,13%,6.99%
O=C(NCCCCCN1CCC(c2c[nH]c3ccccc23)CC1)Nc1ccc(I)cc1,11%,5.79%,9.45%
CCN1CCCC(Nc2ccnc3cc4ccccc4cc23)C1 (stereo unspecified),4.12%,4.34%,4.81%
CC[C@H](C)[C@H](NC(=O)[C@H](CC1CCCCC1)[C@H](CC)N(O)C=O)C(=O)Nc1ccccn1,8.41%,8.39%,8.25%
COc1cc2c(cc1C(F)(F)F)N(C(=O)Nc1cc(OC(F)(F)F)cc(-c3cccnc3)c1)CC2,-0.39%,1.79%,-0.44%
CC(O)C1CCCCN1C(=O)c1ccc(-c2ccc(-c3nc4ccccc4[nH]3)s2)cc1 (stereo unspecified),-1.19%,-3.15%,-1.69%
